# Test results: the supplement of paper PMC8728848
# Many of the other results were omitted from the sample, so the strongest signals are more common in it than they were.
# B1: Neuropilin-1 (Rattus norvegicus), Q9QWJ9 (protein)
# chain: MERGLPLLCATLALALALAGAFRSDKCGGTIKIENPGYLTSPGYPHSYHPSEKCEWLIQAPEPYQRIMINFNPHFDLEDRDCKYDYVEVIDGENEGGRLWGKFCGKIAPSPVVSSGPFLFIKFVSDYETHGAGFSIRYEIFKRGPECSQNYTAPTGVIKSPGFPEKYPNSLECTYIIFAPKMSEIILEFESFDLEQDSNPPGGVFCRYDRLEIWDGFPEVGPHIGRYCGQKTPGRIRSSSGILSMVFYTDSAIAKEGFSANYSVLQSSISEDFKCMEALGMESGEIHSDQITASSQYGTNWSVERSRLNYPENGWTPGEDSYREWIQVDLGLLRFVTAVGTQGAISKETKKKYYVKTYRVDISSNGEDWITLKEGNKAIIFQGNTNPTDVVFGVFPKPLITRFVRIKPASWETGISMRFEVYGCKITDYPCSGMLGMVSGLISDSQITASNQGDRNWMPENIRLVTSRTGWALPPSPHPYINEWLQVDLGDEKIVRGVIIQGGKHRENKVFMRKFKIAYSNNGSDWKMIMDDSKRKAKSFEGNNNYDTPELRAFTPLSTRFIRIYPERATHSGLGLRMELLGCEVEVPTAGPTTPNGNPVDECDDDQANCHSGTGDDFQLTGGTTVLATEKPTIIDSTIQSEFPTYGFNCEFGWGSHKTFCHWEHDSHAQLRWRVLTSKTGPIQDHTGDGNFIYSQADENQKGKVARLVSPVVYSQSSAHCMTFWYHMSGSHVGTLRVKLHYQKPEEYDQLVWMVVGHQGDHWKEGRVLLHKSLKLYQVIFEGEIGKGNLGGIAVDDISINNHIPQEDCAKPTDLDKKNTEIKIDETGSTPGYEEGKGDKNISRKPGNVLKTLDPILITIIAMSALGVLLGAVCGVVLYCACWHNGMSERNLSALENYNFELVDGVKLKKDKLNPQSNYSEA
# Tests used:
# Experiment in all cases: glycan array binding signal (z-score within array); higher = stronger binding
# Conditions in all cases: glycan notation: IUPAC condensed, linker removed
# [1] = target: Fuc(a1-2)Gal(b1-4)GlcNAc(b1-2)Man(a1-3)[Fuc(a1-2)Gal(b1-4)GlcNAc(b1-2)Man(a1-6)]Man(b1-4)GlcNAc(b1-4)GlcNAc
# Method in brief: (§1)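 Glycan array data came from 3228 arrays in the Consortium for Functional Glycomics database, and only arrays with an available protein sequence were kept. Glycan names were put into IUPAC-condensed notation, and columns mapping to the same glycan were averaged. The binding signal is a within-array Z-score, averaged across arrays of one protein sequence run at different concentrations or buffers and across linkers. A negative Z-score can be read as non-binding.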
# [2] = target: Fuc(a1-2)Gal(b1-4)[Fuc(a1-3)]GlcNAc(b1-2)Man(a1-3)[Fuc(a1-2)Gal(b1-4)[Fuc(a1-3)]GlcNAc(b1-2)Man(a1-6)]Man(b1-4)GlcNAc(b1-4)GlcNAc
# Method in brief: as §1
# Fuc(a1-2)[Gal(a1-3)]Gal = target: Fuc(a1-2)[Gal(a1-3)]Gal
# Method in brief: as §1
# [3] = target: Fuc(a1-2)[Gal(a1-3)]Gal(b1-4)GlcNAc(b1-2)Man(a1-3)[Fuc(a1-2)[Gal(a1-3)]Gal(b1-4)GlcNAc(b1-2)Man(a1-6)]Man(b1-4)GlcNAc(b1-4)GlcNAc
# Method in brief: as §1
# [4] = target: Fuc(a1-2)[GalNAc(a1-3)]Gal(b1-4)GlcNAc(b1-2)Man(a1-3)[GalNAc(a1-3)[Fuc(a1-2)]Gal(b1-4)GlcNAc(b1-2)Man(a1-6)]Man(b1-4)GlcNAc(b1-4)GlcNAc
# Method in brief: as §1
# [5] = target: Fuc(a1-2)[GalNAc(a1-3)]Gal(b1-4)GlcNAc(b1-3)Gal(b1-4)GlcNAc
# Method in brief: as §1
# [6] = target: Fuc(a1-3)[Gal(b1-4)]GlcNAc(b1-2)Man(a1-6)[Gal(b1-4)GlcNAc(b1-2)Man(a1-3)]Man(b1-4)GlcNAc(b1-4)GlcNAc
# Method in brief: as §1
# [7] = target: Fuc(a1-3)[Gal(b1-4)]GlcNAc6S
# Method in brief: as §1
# [8] = target: Fuc(a1-3)[Gal3S(b1-4)]GlcNAc
# Method in brief: as §1
# [9] = target: Gal(a1-3)Gal(b1-4)[Fuc(a1-3)]GlcNAc(b1-2)Man(a1-3)[Gal(a1-3)Gal(b1-4)[Fuc(a1-3)]GlcNAc(b1-2)Man(a1-6)]Man(b1-4)GlcNAc(b1-4)GlcNAc
# Method in brief: as §1
# Gal(a1-4)Gal(b1-4)GlcNAc = target: Gal(a1-4)Gal(b1-4)GlcNAc
# Method in brief: as §1
# Gal(b1-2)Gal = target: Gal(b1-2)Gal
# Method in brief: as §1
# [10] = target: Gal(b1-3)GlcNAc(b1-2)Man(a1-3)[Gal(b1-3)GlcNAc(b1-2)Man(a1-6)]Man(b1-4)GlcNAc(b1-4)GlcNAc
# Method in brief: as §1
# [11] = target: Gal(b1-3)[Neu5Ac(b2-6)]GalNAc
# Method in brief: as §1
# [12] = target: Gal(b1-4)GalNAc(a1-3)[Fuc(a1-2)]Gal(b1-4)GlcNAc
# Method in brief: as §1
# GlcA(b1-6)Gal = target: GlcA(b1-6)Gal
# Method in brief: as §1
# [13] = target: GlcNAc(a1-4)Gal(b1-4)GlcNAc(b1-3)Gal(b1-4)[Fuc(a1-3)]GlcNAc(b1-3)Gal(b1-4)[Fuc(a1-3)]GlcNAc
# Method in brief: as §1
# [14] = target: Neu5Ac(a2-3)Gal(b1-3)GalNAc
# Method in brief: as §1
# [15] = target: Neu5Ac(a2-3)Gal(b1-3)GalNAc6S
# Method in brief: as §1
# [16] = target: Neu5Ac(a2-3)Gal(b1-3)GlcNAc
# Method in brief: as §1
# [17] = target: Neu5Ac(a2-3)Gal(b1-3)GlcNAc6S
# Method in brief: as §1
# [18] = target: Neu5Ac(a2-3)Gal(b1-3)[Fuc(a1-4)]GlcNAc(b1-3)Gal(b1-4)[Fuc(a1-3)]GlcNAc
# Method in brief: as §1
# [19] = target: Neu5Ac(a2-3)Gal(b1-4)GlcNAc(b1-3)Gal(b1-4)GlcNAc(b1-3)Gal(b1-4)GlcNAc
# Method in brief: as §1
# [20] = target: Neu5Ac(a2-3)Gal(b1-4)[Fuc(a1-3)]GlcNAc(b1-6)[Gal(b1-3)]GalNAc
# Method in brief: as §1
# [21] = target: Neu5Ac(a2-3)Gal(b1-4)[Fuc(a1-3)]GlcNAc(b1-6)[Neu5Ac(a2-3)Gal(b1-3)]GalNAc
# Method in brief: as §1
# Neu5Ac(a2-3)GalNAc = target: Neu5Ac(a2-3)GalNAc
# Method in brief: as §1
# [22] = target: Neu5Ac(a2-6)Gal(b1-4)GlcNAc(b1-2)Man(a1-3)Man(b1-4)GlcNAc(b1-4)GlcNAc
# Method in brief: as §1
# [23] = target: Neu5Ac(a2-6)Gal(b1-4)GlcNAc6S
# Method in brief: as §1
# [24] = target: Neu5Ac(b2-6)Gal(b1-4)GlcNAc
# Method in brief: as §1
# Neu5Gc(a2-3)Gal(b1-4)Glc = target: Neu5Gc(a2-3)Gal(b1-4)Glc
# Method in brief: as §1
binder,measurement,setting,value
B1,glycan array binding signal (z-score),[1],7.46
same,glycan array binding signal (z-score),[2],2.97
same,glycan array binding signal (z-score),Fuc(a1-2)[Gal(a1-3)]Gal,-0.352
same,glycan array binding signal (z-score),[3],7.21
same,glycan array binding signal (z-score),[4],5.38
same,glycan array binding signal (z-score),[5],-0.035
same,glycan array binding signal (z-score),[6],-0.363
same,glycan array binding signal (z-score),[7],0.233
same,glycan array binding signal (z-score),[8],-0.201
same,glycan array binding signal (z-score),[9],4.58
same,glycan array binding signal (z-score),Gal(a1-4)Gal(b1-4)GlcNAc,-0.229
same,glycan array binding signal (z-score),Gal(b1-2)Gal,-0.273
same,glycan array binding signal (z-score),[10],-0.258
same,glycan array binding signal (z-score),[11],-0.235
same,glycan array binding signal (z-score),[12],0.018
same,glycan array binding signal (z-score),GlcA(b1-6)Gal,-0.148
same,glycan array binding signal (z-score),[13],2.61
same,glycan array binding signal (z-score),[14],-0.323
same,glycan array binding signal (z-score),[15],-0.301
same,glycan array binding signal (z-score),[16],-0.274
same,glycan array binding signal (z-score),[17],-0.371
same,glycan array binding signal (z-score),[18],0.102
same,glycan array binding signal (z-score),[19],-0.331
same,glycan array binding signal (z-score),[20],8.12
same,glycan array binding signal (z-score),[21],4.25
same,glycan array binding signal (z-score),Neu5Ac(a2-3)GalNAc,-0.28
same,glycan array binding signal (z-score),[22],-0.309
same,glycan array binding signal (z-score),[23],-0.311
same,glycan array binding signal (z-score),[24],-0.253
same,glycan array binding signal (z-score),Neu5Gc(a2-3)Gal(b1-4)Glc,-0.189
